Laboratory results as given in PubChem BioAssay.
Activity calls are given as the source filed them.

How the values were obtained:
[1] = binders of probe aFSTL3 on microarray, primary screen, stem cell growth factor project, biochemical, small-molecule microarray, fluorescence 635/667 (AID 1064); conditions: higher = more signal;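 further: measures binding of the biotinylated anti-FSTL3 antibody to printed compounds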
[2] = binders from COS7 lysate, DM2A8 probe, primary screen, torsin A project, cell lysate, small-molecule microarray, fluorescence 635/667 (AID 1065); conditions: higher = more signal, COS7 lysate expressing mutant human TOR1A
[3] = binders of probe aFGF2 on microarray, primary screen, stem cell growth factor project, biochemical, small-molecule microarray, fluorescence 635/667 (AID 1067); conditions: higher = more signal;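 further: measures binding of biotinylated aFGF2 protein to printed compounds on slides; z-score merges feature fluorescence and signal-to-noise across triplicate slides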
[4] = binders of probe aFGF10 on microarray, primary screen, stem cell growth factor project, biochemical, small-molecule microarray, fluorescence 635/667 (AID 1071); conditions: higher = more signal;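 further: score merges 667 nm spot intensity and signal to noise from triplicate slides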
[5] = biological target: Neurogenic locus notch homolog protein 2 (Homo sapiens) (UniProt Q04721); assay: Notch2 binders on small-molecule microarrays, primary screen, biochemical, small-molecule microarray, 635 nm fluorescence, stem cell growth factors (AID 1073); conditions: Notch2 binding, higher = more signal
[6] = biological target: Pro-neuregulin-1, membrane-bound isoform (Homo sapiens) (UniProt Q02297); assay: NRG1 binders on small-molecule microarrays, primary screen, psychiatric disease protein project, biochemical, small-molecule microarray, fluorescence 635/667 (AID 1075); conditions: NRG1 binding, 635 nm fluorescence, higher = more signal;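 further: score combines 667 nm spot fluorescence with signal to noise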
[7] = test system: Neuregulin-1 EGF-like domain; assay: binders of neuregulin-1 EGF-like domain, primary screen, biochemical, small-molecule microarray, 635 nm fluorescence (AID 1081); conditions: small-molecule microarray binding, higher = more signal;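 further: binding of the protein to compounds printed on small-molecule microarray slides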
[8] = FRG1 promoter luciferase signal modulators, primary screen, FRG1 inhibition for FSHD, cell-based, C2C12 myotubes, firefly/Renilla luciferase, luminescence (AID 1084); conditions: higher = more signal, called active from +8 up or from −8 down
[9] = binders of probe aFST on microarray, primary screen, stem cell growth factor project, biochemical, small-molecule microarray, fluorescence 635/667 (AID 1086); conditions: higher = more signal;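 further: score merges 667 nm fluorescence with signal-to-noise of each printed compound spot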
[10] = binders of probe aHhip on microarray, primary screen, stem cell growth factor project, biochemical, small-molecule microarray, fluorescence 635/667 (AID 1087); conditions: higher = more signal;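 further: score merges spot fluorescence at 667nm with spot signal to noise ratio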
[11] = test system: PRMT1 (protein arginine N-methyltransferase 1); assay: PRMT1 binders on small-molecule microarrays, primary screen, biochemical, small-molecule microarray, 635 nm fluorescence (AID 1088); conditions: small-molecule microarray binding, higher = more signal;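 further: binding of Prmt1 protein to compounds spotted on small-molecule microarray slides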
[12] = yeast growth modulation, basal conditions, primary screen, YJM789 clinical isolate, OD600, 24 h (AID 1089);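 further: growth of clinical yeast isolate S. cerevisiae YJM 789 seeded 1000 cells per well; test concentration not given here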; conditions: S. cerevisiae YJM789 growth, higher = more signal, called active from +8 up or from −8 down
[13] = fission yeast growth modulation, primary screen, strain 972, OD600, 24 h, no modulator (AID 1090);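 further: basal condition with compound alone and no growth modifier present; test concentration not given here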; conditions: S. pombe 972 growth, higher = more signal, called active from +8 up or from −8 down
[14] = S. cerevisiae growth modulation with rapamycin, primary screen, strain BY4716, OD600, 96 h (AID 1091); conditions: higher = more signal, called active from +8 up or from −8 down; further: test concentration not given here
[15] = biological target: Torsin-1A-interacting protein 2 (Homo sapiens) (UniProt Q8NFQ8); assay: LULL1 binders on small-molecule microarray, primary screen, cell lysate, human LULL1 lysate, 635/667 nm fluorescence (AID 1092); conditions: hLULL1 lysate binding, 635 nm fluorescence, higher = more signal;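 further: probe is lysate of COS7 cells overexpressing human LULL1; score merges per-feature 667 nm fluorescence with signal-to-noise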
[16] = E. coli growth modulation, two-sided OD650, primary screen, E. coli filamentation project, strain DRC41, 24 h (AID 1093); conditions: OD650, 24 h, higher = more signal, called active from +8 up or from −8 down;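 further: MC1000 strain lacking acrAB efflux and sulA so SOS filamentation is blocked; test concentration not given here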
[17] = small-molecule microarray binders of probe aLefty2, primary screen, biochemical, biotinylated probe, 635/667 nm fluorescence (AID 1094); conditions: higher = more signal;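 further: score merges spot fluorescence near 667 nm with spot signal-to-noise ratio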
[18] = test system: Noggin (protein binding on small-molecule microarray); assay: Noggin binders on small-molecule microarray, primary screen, biochemical, 635/667 nm fluorescence (AID 1095); conditions: 635 nm fluorescence, higher = more signal;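 further: score merges 667 nm feature fluorescence with signal to noise over triplicate slides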
[19] = biological target: Neurogenic locus notch homolog protein 3 (Homo sapiens) (UniProt Q9UM47); assay: NOTCH3 binders on small-molecule microarray, primary screen, biochemical, 635/667 nm fluorescence (AID 1096); conditions: NOTCH3 binding, 635 nm fluorescence, higher = more signal
[20] = small-molecule microarray binders of probe aEGFR, primary screen, biochemical, biotinylated probe, 635/667 nm fluorescence (AID 1097); conditions: higher = more signal;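 further: probe is a biotinylated anti-EGFR antibody binding compounds printed on slides; score combines fluorescence near 667 nm and signal to noise of each spot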

Sequence of Neurogenic locus notch homolog protein 2 (Homo sapiens) (Q04721 whole entry, looked up, canonical isoform): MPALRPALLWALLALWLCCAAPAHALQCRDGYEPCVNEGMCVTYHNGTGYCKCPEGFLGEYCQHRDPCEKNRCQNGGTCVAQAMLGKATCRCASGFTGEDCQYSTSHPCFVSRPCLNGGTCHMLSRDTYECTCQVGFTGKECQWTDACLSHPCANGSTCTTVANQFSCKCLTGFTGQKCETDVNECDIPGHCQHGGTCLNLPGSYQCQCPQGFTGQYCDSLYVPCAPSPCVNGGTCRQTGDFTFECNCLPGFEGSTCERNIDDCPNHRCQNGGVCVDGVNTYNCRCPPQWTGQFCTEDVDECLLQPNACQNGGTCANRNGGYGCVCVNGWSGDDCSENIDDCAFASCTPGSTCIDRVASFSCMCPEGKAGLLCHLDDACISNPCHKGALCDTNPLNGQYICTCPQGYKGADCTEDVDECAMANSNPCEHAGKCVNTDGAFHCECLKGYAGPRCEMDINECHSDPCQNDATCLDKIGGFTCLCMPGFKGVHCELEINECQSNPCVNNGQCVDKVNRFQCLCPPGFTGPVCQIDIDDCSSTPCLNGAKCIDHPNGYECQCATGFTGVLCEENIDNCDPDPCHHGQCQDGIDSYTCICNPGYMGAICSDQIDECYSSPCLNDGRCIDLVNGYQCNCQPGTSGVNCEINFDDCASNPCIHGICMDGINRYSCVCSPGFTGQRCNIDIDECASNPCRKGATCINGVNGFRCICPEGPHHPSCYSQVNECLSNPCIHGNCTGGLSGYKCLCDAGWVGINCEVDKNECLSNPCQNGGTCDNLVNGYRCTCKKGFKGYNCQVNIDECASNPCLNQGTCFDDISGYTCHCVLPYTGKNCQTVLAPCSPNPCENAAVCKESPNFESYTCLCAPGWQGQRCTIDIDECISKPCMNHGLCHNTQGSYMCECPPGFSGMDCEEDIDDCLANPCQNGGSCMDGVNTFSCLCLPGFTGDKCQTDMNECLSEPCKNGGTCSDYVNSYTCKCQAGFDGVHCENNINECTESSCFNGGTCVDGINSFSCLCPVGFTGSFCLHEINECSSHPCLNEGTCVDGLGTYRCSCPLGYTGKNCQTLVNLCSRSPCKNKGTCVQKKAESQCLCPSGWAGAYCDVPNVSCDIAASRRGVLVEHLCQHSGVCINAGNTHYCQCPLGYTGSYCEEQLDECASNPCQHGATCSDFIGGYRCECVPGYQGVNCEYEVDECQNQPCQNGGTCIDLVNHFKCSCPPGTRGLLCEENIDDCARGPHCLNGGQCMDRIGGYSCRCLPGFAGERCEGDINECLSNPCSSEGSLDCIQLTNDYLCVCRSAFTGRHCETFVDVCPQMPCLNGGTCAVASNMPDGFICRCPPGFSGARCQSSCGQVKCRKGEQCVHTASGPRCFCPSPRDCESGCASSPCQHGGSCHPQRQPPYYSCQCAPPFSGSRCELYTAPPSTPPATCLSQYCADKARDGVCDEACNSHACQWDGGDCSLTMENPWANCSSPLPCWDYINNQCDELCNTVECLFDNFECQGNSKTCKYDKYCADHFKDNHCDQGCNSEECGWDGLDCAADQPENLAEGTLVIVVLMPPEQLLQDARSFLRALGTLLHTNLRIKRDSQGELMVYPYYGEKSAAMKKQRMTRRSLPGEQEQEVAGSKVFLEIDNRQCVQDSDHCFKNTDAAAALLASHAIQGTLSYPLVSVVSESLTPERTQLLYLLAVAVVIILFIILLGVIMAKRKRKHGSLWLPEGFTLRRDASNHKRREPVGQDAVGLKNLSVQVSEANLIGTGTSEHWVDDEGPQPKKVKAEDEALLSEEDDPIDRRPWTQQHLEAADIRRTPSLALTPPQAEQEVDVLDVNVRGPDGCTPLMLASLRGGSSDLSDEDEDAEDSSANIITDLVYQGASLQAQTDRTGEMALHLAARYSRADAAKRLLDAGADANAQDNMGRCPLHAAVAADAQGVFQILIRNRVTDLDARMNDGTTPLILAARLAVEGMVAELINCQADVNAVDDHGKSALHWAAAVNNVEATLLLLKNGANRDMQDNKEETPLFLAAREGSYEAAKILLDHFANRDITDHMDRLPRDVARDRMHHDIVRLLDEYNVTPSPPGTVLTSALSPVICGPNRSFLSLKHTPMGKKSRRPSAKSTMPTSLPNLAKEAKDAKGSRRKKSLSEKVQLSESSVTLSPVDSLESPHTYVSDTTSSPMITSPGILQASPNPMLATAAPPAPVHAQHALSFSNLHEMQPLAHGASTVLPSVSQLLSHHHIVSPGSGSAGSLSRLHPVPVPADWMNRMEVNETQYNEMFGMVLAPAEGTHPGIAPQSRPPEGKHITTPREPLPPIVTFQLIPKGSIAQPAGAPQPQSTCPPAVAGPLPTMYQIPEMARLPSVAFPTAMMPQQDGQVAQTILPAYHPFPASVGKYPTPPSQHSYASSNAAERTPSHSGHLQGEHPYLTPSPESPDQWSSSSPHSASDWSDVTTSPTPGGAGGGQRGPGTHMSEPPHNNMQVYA
Sequence of Neurogenic locus notch homolog protein 3 (Homo sapiens) (Q9UM47 whole entry, looked up): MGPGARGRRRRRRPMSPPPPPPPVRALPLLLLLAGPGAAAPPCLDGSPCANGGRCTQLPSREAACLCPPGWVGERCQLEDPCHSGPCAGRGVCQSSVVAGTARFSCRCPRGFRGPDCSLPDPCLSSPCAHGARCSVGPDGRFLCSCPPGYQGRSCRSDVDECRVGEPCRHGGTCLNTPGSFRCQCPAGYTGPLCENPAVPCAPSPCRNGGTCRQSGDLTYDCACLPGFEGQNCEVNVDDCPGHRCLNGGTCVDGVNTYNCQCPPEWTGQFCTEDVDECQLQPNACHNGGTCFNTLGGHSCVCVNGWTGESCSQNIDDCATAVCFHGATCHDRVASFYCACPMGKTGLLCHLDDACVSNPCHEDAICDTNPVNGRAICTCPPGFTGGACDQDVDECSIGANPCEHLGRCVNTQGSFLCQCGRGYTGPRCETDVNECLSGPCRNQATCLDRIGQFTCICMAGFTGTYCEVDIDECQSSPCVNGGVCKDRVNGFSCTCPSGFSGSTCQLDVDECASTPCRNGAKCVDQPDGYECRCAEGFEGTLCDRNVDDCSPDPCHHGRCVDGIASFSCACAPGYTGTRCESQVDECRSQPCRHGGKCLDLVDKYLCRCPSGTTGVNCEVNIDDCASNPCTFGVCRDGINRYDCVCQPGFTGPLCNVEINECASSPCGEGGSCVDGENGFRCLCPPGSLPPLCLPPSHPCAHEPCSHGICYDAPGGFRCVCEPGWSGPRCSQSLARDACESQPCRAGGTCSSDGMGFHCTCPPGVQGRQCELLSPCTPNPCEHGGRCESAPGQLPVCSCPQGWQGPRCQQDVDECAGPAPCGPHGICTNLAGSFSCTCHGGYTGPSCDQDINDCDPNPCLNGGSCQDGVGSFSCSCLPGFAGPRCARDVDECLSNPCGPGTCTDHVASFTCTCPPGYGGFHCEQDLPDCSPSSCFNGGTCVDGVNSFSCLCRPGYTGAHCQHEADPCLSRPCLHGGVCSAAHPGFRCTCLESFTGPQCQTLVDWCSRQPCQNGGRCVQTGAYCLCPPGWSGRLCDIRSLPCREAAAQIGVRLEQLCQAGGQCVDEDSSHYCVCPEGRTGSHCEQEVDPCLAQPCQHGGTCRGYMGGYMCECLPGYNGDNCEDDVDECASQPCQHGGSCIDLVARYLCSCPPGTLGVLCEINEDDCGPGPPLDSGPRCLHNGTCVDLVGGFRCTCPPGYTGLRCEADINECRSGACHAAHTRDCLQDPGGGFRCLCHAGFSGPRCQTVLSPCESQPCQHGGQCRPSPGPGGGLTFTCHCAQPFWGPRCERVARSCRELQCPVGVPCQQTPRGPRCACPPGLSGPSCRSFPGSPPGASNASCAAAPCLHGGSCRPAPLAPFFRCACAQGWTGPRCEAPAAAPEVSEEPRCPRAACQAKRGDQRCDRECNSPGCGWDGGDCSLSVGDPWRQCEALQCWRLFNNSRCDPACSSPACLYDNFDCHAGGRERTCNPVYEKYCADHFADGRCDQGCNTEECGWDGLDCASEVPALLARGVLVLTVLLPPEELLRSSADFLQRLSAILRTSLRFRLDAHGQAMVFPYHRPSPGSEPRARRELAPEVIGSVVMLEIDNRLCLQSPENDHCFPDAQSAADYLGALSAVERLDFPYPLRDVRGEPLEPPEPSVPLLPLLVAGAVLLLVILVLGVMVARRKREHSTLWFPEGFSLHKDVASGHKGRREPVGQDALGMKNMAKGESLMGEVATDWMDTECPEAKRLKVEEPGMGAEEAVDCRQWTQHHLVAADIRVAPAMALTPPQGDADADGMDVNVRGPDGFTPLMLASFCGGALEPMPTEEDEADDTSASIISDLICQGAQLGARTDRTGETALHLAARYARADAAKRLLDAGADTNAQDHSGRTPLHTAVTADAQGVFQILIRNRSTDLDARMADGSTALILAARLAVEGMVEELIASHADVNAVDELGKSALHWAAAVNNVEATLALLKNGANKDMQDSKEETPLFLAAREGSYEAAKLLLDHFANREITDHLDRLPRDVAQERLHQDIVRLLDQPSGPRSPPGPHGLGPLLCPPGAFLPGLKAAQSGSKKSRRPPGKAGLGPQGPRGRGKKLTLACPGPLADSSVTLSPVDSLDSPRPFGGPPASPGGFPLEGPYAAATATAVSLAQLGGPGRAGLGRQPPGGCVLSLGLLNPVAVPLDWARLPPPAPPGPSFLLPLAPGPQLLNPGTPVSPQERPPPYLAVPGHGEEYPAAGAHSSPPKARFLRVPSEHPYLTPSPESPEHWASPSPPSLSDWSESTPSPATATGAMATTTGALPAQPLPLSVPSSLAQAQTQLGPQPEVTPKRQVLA

Compound | composite z-score [1] | composite z-score [2] | composite z-score [3] | composite z-score [4] | composite z-score [5] | composite z-score [6] | composite z-score [7] | z-score [8] | composite z-score [9] | composite z-score [10] | composite z-score [11] | z-score [12] | z-score [13] | z-score [14] | composite z-score [15] | z-score [16] | composite z-score [17] | composite z-score [18] | composite z-score [19] | composite z-score [20]
C=C[C@H](COC(C)=O)N(Cc1ccc(OC(C)=O)c(OC)c1)S(=O)(=O)c1ccc(Br)cc1 | -0.0411 | 1.46 | 0.125 | 0.311 | 0.86 | 0.785 | 1.14 | -3.46 (inactive) | 0.413 | -0.0024 | 0.484 | -2.5 (inactive) | -1.08 (inactive) | 0.105 (inactive) | 1.81 | 1.24 (inactive) | 0.15 | 0.337 | 0.176 | 0.312
CCN(CC)c1ccc(N2CC=CC34O[C@@H]5C=CCCOC(=O)C5[C@H]3C(=O)N(CCCCCO)[C@@H]4C2=O)cc1 (stereo not given in full) | 0.373 | 2.13 | -0.116 | -0.851 | -0.788 | 1.78 | 1.01 | -0.736 (inactive) | 0.37 | -0.226 | -0.203 | -0.847 (inactive) | -1.3 (inactive) | -0.818 (inactive) | 0.965 | 2.85 (inactive) | -0.126 | -0.514 | -0.272 | -0.168
COCCOC(=O)N1C(=O)[C@@]2(c3cc(C#CCC(C(=O)OC)C(=O)OC)ccc31)[C@H](c1ccc(O)cc1)N1[C@H](c3ccccc3)[C@H](c3ccccc3)OC(=O)[C@H]1[C@@H]2C(N)=O | -0.239 | 0.365 | 0.0661 | 1.11 | 1.1 | 0.328 | 1.32 | -0.4 (inactive) | 0.404 | -0.124 | 1.28 | -0.151 (inactive) | 0.431 (inactive) | 0.291 (inactive) | 3.06 | -0.138 (inactive) | 0.216 | 0.604 | 0.828 | 0.0717
O=C1O[C@@H](c2ccccc2)[C@@H](c2ccccc2)N2[C@@H](c3ccc(O)cc3)[C@]3(C(=O)Nc4ccc(C#CC5(O)CCCCCC5)cc43)[C@@H](C(=O)N3CCCCCCC3)[C@H]12 | 2.55 | 2 | 0.764 | 0.876 | 1.66 | 2.49 | 1.27 | -0.849 (inactive) | 2.79 | 0.67 | 1.54 | 1.16 (inactive) | 0.321 (inactive) | 2.09 (inactive) | 4.45 | 0.26 (inactive) | 1.42 | 2.41 | 1.07 | 1.24
CC(C)C(=C=CC[C@@H](O)c1ccccc1OCCO)C[C@@H](O)c1ccccn1 | -0.438 | -0.0682 | -0.153 | 0.477 | 0.0623 | 0.0795 | 1.19 | -0.306 (inactive) | 0.272 | 0.176 | 0.439 | 2.46 (inactive) | -0.18 (inactive) | -1.1 (inactive) | 2.67 | -0.0287 (inactive) | -0.126 | 0.538 | 0.878 | -0.099
CO[C@H]1O[C@H](CO)[C@@H](OC(=O)Nc2ccc(Oc3ccccc3)cc2)[C@H](OC(=O)Nc2ccccc2)[C@H]1OC(=O)Nc1ccccc1 | 0.096 | 0.95 | 0.0732 | 1.16 | 1.48 | 1.3 | 1.39 | 0.119 (inactive) | 0.446 | -0.0346 | 1.55 | 1.48 (inactive) | 0.613 (inactive) | -1.75 (inactive) | 3.26 | 0.939 (inactive) | 0.286 | 0.7 | 1.13 | 0.13
C=CC[C@@H](OC(=O)Nc1ccc(OC)cc1)c1ccc(O)c2ccccc12 | -0.316 | 0.129 | -0.0364 | 0.224 | 0.746 | 0.263 | 1.08 | 6.38 (inactive) | 0.56 | -0.0296 | 1.28 | -23.6 (active) | -19.6 (active) | -1.31 (inactive) | 2.28 | 1.05 (inactive) | -0.142 | 1.46 | 1.05 | 0.0225
O=C1O[C@H](c2ccccc2)[C@H](c2ccccc2)N2[C@H]1[C@@H](C(=O)O)[C@]1(C(=O)Nc3ccc(C#CC4=CCCCC4)cc31)[C@H]2c1ccc(OCCO)cc1 | -0.0152 | 0.651 | -0.0438 | 1.09 | 1.44 | 1.77 | 1.34 | 0.448 (inactive) | 1.03 | -0.0672 | 1.54 | 2.1 (inactive) | 1.14 (inactive) | -0.1 (inactive) | 3.06 | -0.413 (inactive) | -0.0104 | 1.34 | 1.1 | -0.0657
COc1ccc(C(=O)Nc2cccc(CN3C(=O)[C@]4(O[C@H](CC(=O)N5CCC[C@H]5CO)[C@@H]([Si](C)(C)c5ccc(OC)cc5)[C@@H]4C)c4ccccc43)c2)cc1 | -0.0422 | 0.717 | 0.0257 | 0.394 | 0.135 | 0.847 | 1.12 | -1.22 (inactive) | 0.156 | -0.253 | 1.38 | -0.979 (inactive) | -0.22 (inactive) | -0.378 (inactive) | 2.34 | 0.44 (inactive) | -0.181 | 0.467 | 0.869 | -0.157
CC(=O)NCCCC[C@@H]1NC(=O)[C@@H]2C[C@H](C(=O)NCCCCCCNC(=O)CS)[C@H](c3ccc(O)cc3)N2C1=O | 0.219 | 0.463 | -0.0985 | -0.1 | -0.498 | 1.49 | 1.27 | 1.5 (inactive) | -0.715 | -0.0645 | 1.5 | 0.372 (inactive) | -0.804 (inactive) | 0.778 (inactive) | 1.46 | -0.581 (inactive) | -0.103 | 0.171 | 0.0726 | -0.142
